IDH1 R132H inh – blocks human mutant IDH1 R132H enzyme; O75874; IDH1-R132H enzyme, NADPH consumption, diaphorase/resazurin fluorescence; Potency, µM (doses to about 76.6 µM), for inactives: top-dose activity change, negative = inhibition, hits mostly inhibitors; 0.093% of 390,000 active; AID 602179; note: potency is the fitted concentration of half-maximal effect; % is set by controls: 0 for no effect and ±100 for the full control effect; nearly all actives have a fitted effect of over 65% in size
Target sequence (O75874 whole entry R132H, stated change not applied): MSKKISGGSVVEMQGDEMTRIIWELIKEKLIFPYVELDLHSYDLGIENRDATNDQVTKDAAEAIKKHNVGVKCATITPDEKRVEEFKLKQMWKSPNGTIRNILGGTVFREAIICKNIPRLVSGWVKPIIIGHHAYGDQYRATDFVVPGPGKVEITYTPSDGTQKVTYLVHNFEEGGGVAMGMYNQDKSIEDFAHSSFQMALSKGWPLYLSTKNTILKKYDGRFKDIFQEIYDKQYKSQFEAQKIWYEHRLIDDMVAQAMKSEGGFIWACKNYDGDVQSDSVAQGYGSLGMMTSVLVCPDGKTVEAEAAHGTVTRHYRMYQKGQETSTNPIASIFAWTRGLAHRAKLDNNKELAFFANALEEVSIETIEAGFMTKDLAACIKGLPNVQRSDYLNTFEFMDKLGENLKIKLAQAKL
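IDH1-R132H (0.5 ug/mL dispensed) in pH 7.5 Tris buffer was preincubated 30 min with compound, then given a substrate mix of 0.016 mM NADPH and 2 mM alpha-KG for 80 min at room temperature; remaining NADPH was read by diaphorase/resazurin fluorescence.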
TDP-43 yeast inh – rescues yeast growth from TDP-43 toxicity. TDP-43 expressing yeast growth rescue, BacTiter-Glo, 24 h. Potency, µM (top dose mostly 46.1 µM), inactives show top-dose growth rescue (activation), usual class: activators. 1.8% of 410,000 active. AID 652104; note: potency is the fitted concentration of half-maximal effect; % of control where 0% means no effect; nearly all actives have a fitted effect of over 50% in size
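Readout is BacTiter-Glo luminescence of cell growth, so inhibitors register as activators. TDP-43-expressing yeast at OD600=0.02 in galactose medium, after raffinose pregrowth to mid-log, were incubated with compound for 24 hr at 30 deg C.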
LDHA block – blocks human lactate dehydrogenase A. P00338. purified LDHA, NADH/diaphorase-resazurin fluorescence; active compounds read low. activity change, % (values are at about 110 or 230 µM). 0.15% of 480,000 active. AID 1347041; in the data active = activity change below about -30%; inconclusive = mostly about -25% to -30%;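 note: plate controls were DMSO wells for no effect and wells without enzyme for full effect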
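Remaining NADH was detected by diaphorase (0.133 mg/mL) converting 37 µM resazurin to fluorescent resorufin, read at 0 and 20 minutes. The preceding 5-minute room-temperature reaction used 2 nM LDHA, 0.2 mM sodium pyruvate and 0.06 mM NADH at pH 7.4.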
aSyn rescue – inhibitors of alpha-synuclein toxicity in yeast; Potency, µM (series often up to 46.1 µM), without a hit: at the top dose growth rescue (activation), actives largely listed as activators; Yeast expressing alpha-synuclein, growth rescue, BacTiter-Glo, 24 h; 0.14% of 370,000 active; note: potency is the fitted concentration of half-maximal effect; % of control where 0% means no effect; nearly all actives have a fitted effect of over 65% in size
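Galactose-induced alpha-syn yeast (OD600=0.02, raffinose-pregrown) + pinned cpd, 24 hr, 30 deg C; growth by BacTiter-Glo luminescence. Growth restoration scores as activation.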
FUS yeast rescue – rescues growth of FUS-expressing yeast | S. cerevisiae FUS-expressing, growth rescue, OD600, 24 h | Potency, µM (titrated, usually from 76.6 µM), most hits filed as activators | 0.24% of 390,000 active | AID 1347120;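 note: potency is the fitted concentration of half-maximal effect; plate controls were DMSO vehicle for no effect and reference control for full effect; nearly all actives have a fitted effect of over 55% in size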
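S. cerevisiae expressing FUS from galactose induction served as the toxicity model. Growth after 24hr at 30C, read as absorbance at 600 nm, indicates suppression of toxicity; compounds dosed at several concentrations.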
Abeta yeast res – A-beta toxicity reversal in yeast; Potency, µM (doses to about 46.1 µM), usual class: activators; 0.063% of 410,000 active; yeast expressing A-beta42, growth rescue, OD600, 48 h; response scale: 0% DMSO, 100% iron-clioquinol control; note: potency is the fitted concentration of half-maximal effect; nearly all actives have a fitted effect of over 55% in size
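Growth rescue measured by 600 nm absorbance after 48 h yeast culture at 30 C with compound. Values normalized between DMSO and an equimolar ferric chloride plus clioquinol control.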
An asterisk follows results filed as active. Rows were chosen to be rich in hits. Some 2% of all compounds tested hit in one or more screens of this group. Unless noted, calls come from the whole dose curve; as a rule, active = well fitted curve in the direction sought with a large enough effect; inconclusive = small, poorly fitted or top-dose-only effect, or another doubt; inactive = no such curve, though single readings can be large; an effect the other way counts as inactive or inconclusive.

For CCCCNc1c(-c2ccc(SC3CCCCC3)cc2)nc2cnccn12 the results were IDH1 R132H inh -5%, TDP-43 yeast inh 22µM*, LDHA block 5, aSyn rescue -54%, FUS yeast rescue inconclusive and Abeta yeast res inactive.
`Cc1ccc(C)c(N2N=C(C(=O)Nc3ccc(S(=O)(=O)N4CCCCC4)cc3)CCC2=O)c1` gave LDHA block -11.
For O=C(CSc1nnnn1-c1cccc2c1CCCC2)N1CCCC1 the results were IDH1 R132H inh 2%, TDP-43 yeast inh 20µM*, LDHA block -5, aSyn rescue 3%, FUS yeast rescue inactive and Abeta yeast res inactive.
CC(=O)Nc1ccc(NC(=O)c2cccc3c(Br)cccc23)cc1 was read as LDHA block -1.
`CCC(=O)Nc1ccc(-c2csc(NCCOC)n2)cc1` gave LDHA block 8.
O=C(NCCc1csc(-c2ccccc2)n1)c1ccco1 was read as IDH1 R132H inh 3%, TDP-43 yeast inh inconclusive, LDHA block -3, aSyn rescue 6%, FUS yeast rescue inactive and Abeta yeast res inactive.
Screening CC(=O)Nc1cccc(-c2csc(Nc3cccc(O)c3)n2)c1 returned LDHA block 12.
For COc1ccc(-c2nc3c(C)cc(Br)cn3c2Cc2cccc(Cl)c2)cc1OC the results were TDP-43 yeast inh 32µM*, LDHA block 0, aSyn rescue 5%, FUS yeast rescue inconclusive and Abeta yeast res inactive.
`COc1cccc(-n2ccnc2SCC(=O)Nc2cccc3ccccc23)c1` gave IDH1 R132H inh 22%, TDP-43 yeast inh 16µM*, LDHA block -11, FUS yeast rescue inconclusive and Abeta yeast res inactive.
`CC(C)(C)c1ccc(OCC(=O)NNC(=S)NC(=O)c2ccco2)c(Br)c1` gave IDH1 R132H inh 3%, TDP-43 yeast inh inconclusive, LDHA block -4, aSyn rescue 14% and Abeta yeast res inactive.
COCCN=C1NN=C(c2ccc(NC(C)=O)cc2)CS1 was read as IDH1 R132H inh inconclusive, TDP-43 yeast inh -12%, LDHA block -7, aSyn rescue -6%, FUS yeast rescue inactive and Abeta yeast res inactive.
Screening Cc1cccc(-n2c(SCC(=O)N(C)CCC#N)nc3ccccc3c2=O)n1 returned LDHA block -3.
For O=C(CN1C(=O)N/C(=C\c2cccn2-c2cccc(C(=O)O)c2)C1=O)Nc1ccc(F)cc1 the results were LDHA block -5.
`COc1ccc2c(c1)c1nnc(SC)nc1n2C` gave IDH1 R132H inh 2%, TDP-43 yeast inh 2.8µM*, LDHA block 3, aSyn rescue 3.5µM*, FUS yeast rescue inactive and Abeta yeast res inactive.
For Clc1c(CSc2nc3ccccc3o2)nc2ccccn12 the results were IDH1 R132H inh 0%, TDP-43 yeast inh inconclusive, LDHA block -8, aSyn rescue 6%, FUS yeast rescue inactive and Abeta yeast res inactive.
`Cc1cccc2c(=O)c(-c3ccc4c(c3)OCO4)c(NC(=O)c3ccco3)oc12` gave IDH1 R132H inh 4%, TDP-43 yeast inh 16µM*, LDHA block -4, aSyn rescue 2%, FUS yeast rescue inactive and Abeta yeast res inactive.
`Cc1cc(S(=O)(=O)Nc2ccc3ccccc3c2)c(C)s1` gave IDH1 R132H inh 4%, TDP-43 yeast inh inconclusive, LDHA block 8, aSyn rescue 18µM*, FUS yeast rescue inactive and Abeta yeast res inactive.
Cc1ccc(NC(=O)CN(C)C(=O)c2cccnc2Nc2cccc(C(F)(F)F)c2)cc1 was read as IDH1 R132H inh -14%, TDP-43 yeast inh 20µM*, LDHA block 2, aSyn rescue -55%, FUS yeast rescue inactive and Abeta yeast res inactive.
Screening O=C(Nc1ccc2c(c1)OCO2)c1cc(C2CCCCN2C(=O)c2ccc3ccccc3c2)on1 (stereo not given) returned TDP-43 yeast inh 20%, LDHA block -5, aSyn rescue 4%, FUS yeast rescue 35µM* and Abeta yeast res inactive.
CCCCC(CC)CNC(=O)c1[nH]c(C)c(C(C)=O)c1C (stereo not given) was read as IDH1 R132H inh -1%, TDP-43 yeast inh 13µM*, LDHA block -6, aSyn rescue -1%, FUS yeast rescue inactive and Abeta yeast res inactive.
Cc1ccc(NC(=O)c2cc(C)nn2-c2ccccc2)cc1 was read as IDH1 R132H inh -9%, TDP-43 yeast inh 18µM*, LDHA block -4, aSyn rescue 2%, FUS yeast rescue inactive and Abeta yeast res inactive.
Screening CCC(C)NC(=O)c1cc(Sc2cccc(Cl)c2)nc2ccccc12 (stereo not given) returned IDH1 R132H inh 10%, TDP-43 yeast inh 24%, LDHA block 1, FUS yeast rescue inactive and Abeta yeast res inactive.
Screening COc1ccccc1CNc1nc(NCc2ccccc2OC)n(S(=O)(=O)c2ccccc2)n1 returned LDHA block 15.
Screening COc1cccc(NC(C)C(=O)Nc2cc([N+](=O)[O-])ccc2Cl)c1 (stereo not given) returned IDH1 R132H inh 1%, TDP-43 yeast inh 11µM*, LDHA block -6, aSyn rescue 10%, FUS yeast rescue inactive and Abeta yeast res inactive.
`CN1C(=O)CC(c2ccco2)Sc2ccccc21` (stereo not given) gave IDH1 R132H inh 6%, TDP-43 yeast inh 3%, LDHA block -3, aSyn rescue -1%, FUS yeast rescue inconclusive and Abeta yeast res inactive.
Cn1cccc1CNC(=O)Nc1ccccc1 was read as IDH1 R132H inh 13%, TDP-43 yeast inh -13%, LDHA block -1, aSyn rescue 0%, FUS yeast rescue 22µM* and Abeta yeast res inactive.
For C[C@]12CCC(O)CC1=CCC1C2CC[C@]2(C)/C(=N\NC(N)=S)CCC12 (stereo not given in full) the results were IDH1 R132H inh 4%, TDP-43 yeast inh 25%, LDHA block -1, aSyn rescue 3%, FUS yeast rescue inactive and Abeta yeast res 2.5µM*.
`OC[C@@H]1[C@@H](c2ccccc2)C(c2ccccc2)=NN1c1ccccc1` gave IDH1 R132H inh -4%, TDP-43 yeast inh 13µM*, LDHA block 0, aSyn rescue inconclusive, FUS yeast rescue inactive and Abeta yeast res inconclusive.
Screening COc1ccc(CC(=O)OCC(=O)c2ccc3c(c2)OCCCO3)cc1 returned LDHA block -30*.
Screening CCCCNC(=O)c1nn(C)c2c1CSc1ccccc1-2 returned IDH1 R132H inh 4%, TDP-43 yeast inh 35µM*, LDHA block -4, FUS yeast rescue inactive and Abeta yeast res inactive.
Screening CCCCc1ccc(NC(=S)NCCCOC(C)C)cc1 returned LDHA block -9.
